# In PubChem BioAssay AID1246 (Columbia University Molecular Screening Center, 2008):
# Screen size: about 120,000 compounds; about 840 (0.7%) were called active. The sample holds actives, similar compounds and a random draw of the others, so the mix is not that of the screen. A number with no mark means an inactive call.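 Rule for the calls: active = inhibition above the batch mean plus 3 SD, and confirmed as a hit on visual image review (cut at about 43% in these data); inconclusive = passes the inhibition cutoff but fails visual image review; inactive = the rest.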
# Assay: E-selectin induction blockers in HUVEC – imaging, immunofluorescence, high content, primary screen (AID 1246);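 note: 0% = TNF-stimulated DMSO wells and 100% = unstimulated control wells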
# Settings: HUVEC TNFa-induced E-selectin immunofluorescence, at 2 µM, stronger effect = higher value
row,SMILES,inhibition
1,Cc1ccc(CNC(=O)c2cccnc2Cl)cc1,-5.85%
2,CC(=O)Nc1ccc(C(=O)OCC(=O)Nc2ccc([N+](=O)[O-])cc2C(F)(F)F)cc1,-7.06%
3,CC(=O)N1CCN(S(=O)(=O)c2c(F)cc(F)c(Cl)c2F)CC1,-26.7%
4,COC(=O)C(=Nc1ccccc1)/C(C(=O)C(=O)N(C)c1ccccc1)=C(\O)c1ccc(Cl)cc1,-20.7%
5,O=C(NCc1nnc(SCC(=O)N2CCCc3ccccc32)o1)c1ccccc1F,-38.5%
6,Cn1c(-c2ccc(F)cc2)cnc1SCC(=O)NNC(=O)Cc1ccccc1,-21.1%
7,Cn1c(=O)cc(OCCCC(=O)N2CCN(c3ccccn3)CC2)c2ccccc21,-12.9%
8,Cn1c(SCC(=O)Nc2cccc(NC(=O)c3cccs3)c2)nnc1-c1ccncc1,26.7%
9,Cc1cc(C)c(C#N)c(SCC(=O)Nc2ccccc2)n1,-29.3%
10,O=C(O)c1ccc(NC(=O)c2cccs2)cc1,-5.04%
11,CC(=O)c1ccc(-c2nnc(CCC(=O)N(C)Cc3cnc4ccccn34)o2)s1,4.22%
12,CCOC(=O)Nc1ccccc1N1C(=O)c2ccccc2C1=O,-7.24%
13,Cc1cc(N2CCN(C)CC2)nc2ccc(NC(=S)N3CCOCC3)cc12,19.6%
14,Cc1cccc(C)c1NC(=O)C1CCCN1C(=O)OC(C)(C)C (stereo not drawn),-33.1%
15,O=C(O)CCCCOn1ccnc1,2.16%
16,COCCCNCCOCCOc1ccc(Cl)cc1Br,-28.3%
17,O=C(c1c(Cl)nc2sccn12)N1CCCc2ccccc21,79% (active)
18,C=CCN(CC=C)C(=O)COC(=O)c1n[nH]c2ccccc12,-73.3%
19,CCC(C)(C)NC(=O)CN(C(=O)C(=O)Nc1ccc2c(c1)OCCO2)C(C)(C)CC,-8.58%
20,O=S(=O)(c1ccc2c(c1)OCCO2)N1CCc2ccccc21,27.9%
21,COc1ccccc1CCNC(=O)CSc1nnc2ccc(-c3cccnc3)nn12,23.9%

row,SMILES,inhibition
1,COc1ccccc1CNC(=O)c1cc(=O)c2ccccc2o1,6.95%
2,COc1ccc(CCNC(=O)CC2SC(=Nc3cc(C)cc(C)c3)NC2=O)cc1OC (stereo not drawn),-40.4%
3,CCC(=O)Nc1cccc(NC(=O)CSc2nnc(-c3ccc(NS(C)(=O)=O)cc3)n2C)c1,64.3% (active)
4,CC(=O)Oc1cccc(N2C(=O)C3CC=C(Cl)CC3C2=O)c1 (stereo not drawn),64.7% (active)
5,COc1ccc(-n2nnnc2SCc2nc(N)nc(N3CCOCC3)n2)cc1,61.2% (active)
6,Clc1ccc(CN2CCN(/N=C/c3cccnc3)CC2)cc1,-6.01%
7,CCN(CC)Cc1cc(C(C)=O)ccc1O,47.5% (active)
8,CC(Sc1nnc2c(n1)C1CCC2(C)C1(C)C)C(=O)Nc1ccccc1 (stereo not drawn),70.7% (active)
9,CC(=O)Oc1cccc(N2C(=O)CC(Nc3ccc(N4CCOCC4)cc3)C2=O)c1 (stereo not drawn),-16.6%
10,O=C1CCCc2c1[nH]c1ccc(Br)cc21,71.4% (active)
11,COCCN(C(=O)CCC(=O)Nc1nccs1)C(C(=O)NC(C)(C)C)c1ccc(Cl)cc1 (stereo not drawn),19.2%
12,COc1ccccc1CCNC(=O)c1cnccn1,70.2% (active)
13,COc1ccc(NC(=O)CN2C(=O)CSC2=O)cc1,-1.6%
14,CCOC(=O)c1c(-c2ccc(C)cc2C)csc1NC(=O)CSc1nnnn1C,-25.1%
15,Cc1c(Br)c([N+](=O)[O-])nn1CC(=O)N1CCN(Cc2ccccc2)CC1,8.51%
16,CCN1C(=O)/C(=c2\s/c(=C3\Sc4ccccc4N3C)c(=O)n2C)N(C)C1=S,-4.14%
17,Cc1occc1C(=O)N1CCCc2ccccc21,19.4%
18,O=C(Nn1cnc2ccccc2c1=O)c1ccc([N+](=O)[O-])cc1Cl,-17%
19,CCn1c(SCC(=O)NCc2ccco2)nnc1-c1ccc(N)cc1,69.4% (active)
20,CCCS(=O)(=O)N1CCC(CCOc2ccccc2)(C(=O)OCC)CC1,-12.3%
21,O=C1CCC(=O)N1c1ccc(NCCc2ccccc2F)c([N+](=O)[O-])c1,-8.93%

row,SMILES,inhibition
1,COCc1cc(C(C)=O)ccc1OC,-4.6%
2,O=c1[nH]c2cccnc2n(CCNc2ncc(C(F)(F)F)cc2Cl)c1=O,-0.32%
3,COc1ccc(NC(=O)CCNS(=O)(=O)c2ccc3c(c2)c(=O)n(C)c(=O)n3C)cc1OC,-38.9%
4,COC(=O)c1ccc(NCC(=O)N2CCCCCC2)cc1,7.57%
5,O=C(Oc1cccc(N2C(=O)C3C4c5ccccc5C(c5ccccc54)C3C2=O)c1)c1ccco1 (stereo not drawn),13.7%
6,Cc1ccc2c(Cl)c(C(=O)Nc3nn[nH]n3)sc2c1,13%
7,COc1ccc(Sc2nc(-c3ccccc3)ncc2OC)cc1,-16.9%
8,COc1cccc(OCC(=O)NNC(=O)c2cnccn2)c1,-0.48%
9,COc1ccc(-c2nnn(Cc3nc(N)nc(N4CCCCC4)n3)n2)cc1,-40.4%
10,CCOC(=O)c1sc(=NC(=O)/C=C/c2cccs2)n(C)c1C,-26.1%
11,Cc1ccc(N2CCN(C3=NC(=O)/C(=C\c4cccs4)S3)CC2)cc1,-36.9%
12,CS(=O)(=O)n1nc(-c2ccco2)nc1N,-27.1%
13,COc1ccc(Cc2nnc(NS(=O)(=O)Cc3ccccc3)s2)cc1,55.2%
14,CN1CCN(c2ccc(NC(=O)COc3ccc(Cl)cc3Cl)cc2)CC1,3.16%
15,O=C1c2ccccc2NC(c2ccccn2)N1NS(=O)(=O)c1ccccc1 (stereo not drawn),12.1%
16,COc1ccc(-n2nnnc2SCC(=O)NCc2cccs2)cc1,12.9%
17,CCc1nnc(NC(=O)CCCSc2nc3ccccc3[nH]2)s1,-35.3%
18,CN1CCN(CCCCOc2ccccc2-c2ccccc2)CC1,-23.6%
19,CCN(CCCNC(=O)CCn1c(=O)[nH]c2ccsc2c1=O)c1ccccc1,-8.13%
20,O=C(CCCN1C(=O)c2cccc3cccc(c23)C1=O)N1CCN(Cc2ccc3c(c2)OCO3)CC1,-25.6%
21,Cn1c(SCC(=O)Nc2ccc(Br)cc2F)nnc1-c1ccco1,-23.6%
